Laboratory results reported in PubChem BioAssay AID2551 (National Center for Advancing Translational Sciences (NCATS), 2010).
Among all 310,000 compounds or so, about 17,000 (5.5%) were called active. A call without a number means that no potency is given here. About 11% were inconclusive and are not listed. The call rests on the fitted dose curve; in most records, active means well fitted inhibition curve with a large enough effect; inconclusive means small, poorly fitted or top-dose-only effect, or effect the other way; inactive means no such curve, though single readings can be large or run the other way. Only a selection was taken, and actives are over-represented in it overall.

Target: Nuclear receptor ROR-gamma (Mus musculus) (UniProt P51450)
Assay: qHTS for inhibitors of ROR gamma transcriptional activity; further: nearly all actives have a fitted effect of over 60% in size
Conditions: Drosophila S2 Gal4-RORgamma UAS-luciferase reporter, 20 h; series mostly up to 53.6 µM
How it was run: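 ROR gamma transcriptional activity was tracked as Gal4-UAS luciferase output in stably transfected Drosophila Schneider cells, with compound added 1 hr before 700 uM copper sulfate induction and a 20 hr ambient-temperature incubation.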
Potency means the concentration at half of the fitted maximal effect.

Nuclear receptor ROR-gamma (Mus musculus), sequence (P51450 whole entry, looked up): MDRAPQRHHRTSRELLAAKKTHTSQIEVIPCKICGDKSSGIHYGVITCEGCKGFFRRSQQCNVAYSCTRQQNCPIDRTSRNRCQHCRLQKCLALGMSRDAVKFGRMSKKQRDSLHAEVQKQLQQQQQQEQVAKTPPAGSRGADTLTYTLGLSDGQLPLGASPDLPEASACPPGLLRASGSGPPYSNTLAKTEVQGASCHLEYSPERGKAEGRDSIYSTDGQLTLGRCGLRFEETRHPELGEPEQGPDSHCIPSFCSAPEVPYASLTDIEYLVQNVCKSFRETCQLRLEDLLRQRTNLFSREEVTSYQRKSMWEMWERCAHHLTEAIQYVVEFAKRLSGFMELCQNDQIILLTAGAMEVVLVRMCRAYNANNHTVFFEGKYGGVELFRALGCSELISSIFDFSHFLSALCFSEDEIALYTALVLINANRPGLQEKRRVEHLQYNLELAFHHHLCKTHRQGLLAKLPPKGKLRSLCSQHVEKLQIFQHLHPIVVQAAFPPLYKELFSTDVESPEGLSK

| SMILES | Potency | activity change, negative = inhibition |
| --- | --- | --- |
| COc1ccc(CC(=O)Nc2ccccc2NC(=O)c2ccco2)cc1OC | inactive | – |
| COc1ccc(Cn2c(=S)[nH]c3cc(C(=O)N4CCCCC4)ccc3c2=O)cc1 | 8.91 µM (active) | – |
| CCOCCCN(C)C1CCN(C(=O)c2oc3ccccc3c2NC(=O)Cc2cccc([N+](=O)[O-])c2)CC1 | inactive | – |
| CCCCNC(=O)N(O)C1N(/N=C/c2ccccc2O)C(=S)SC1(C)C (configuration not stated) | 11.2 µM (active) | – |
| O=C(Nc1nnc(C2COc3ccccc3O2)o1)c1ccc(F)cc1 (configuration not stated) | 0.562 µM (active) | – |
| CCC(C)Sc1nc2c(cnn2-c2ccc(F)cc2)c(=O)[nH]1 (configuration not stated) | inactive | – |
| Cc1ccc(Sc2cc(C(=O)c3ccccc3C(=O)O)ccc2[N+](=O)[O-])cc1 | inactive | – |
| O=C(CCCn1c(=O)[nH]c2cc(Cl)ccc2c1=O)NCCN1CCN(c2ccccc2)CC1 | inactive | – |
| CCOc1cc(/C=C2\C(=N)N3N=C(C)SC3=NC2=O)ccc1OCCOc1ccccc1 | – | 26.8% [at 1.91 µM] (inactive) |
| CCOC(=O)C1CCN(S(=O)(=O)c2ccc3c(c2)N(C(C)=O)CCO3)CC1 | inactive | – |
| COc1cc(C(=O)OCC(=O)NC(C)CCc2ccccc2)cc(OC)c1OC (configuration not stated) | inactive | – |
| CCOC(=O)c1c(NC(=S)NC)sc2c1CCCC2 | 0.891 µM (active) | – |
| Cc1ccccc1NC(=O)c1ccccc1NS(=O)(=O)c1cccc2cccnc12 | inactive | – |
| COCCCNC(=S)N1CCN(c2nc(-c3cccc(OC)c3)cs2)CC1 | inactive | – |
| COc1cccc(CNn2cn[nH]c2=S)c1OCc1ccccc1 | 2.51 µM (active) | – |
| COc1ccc(CCNC(=O)c2nnc(CS(=O)(=O)c3ccccc3)o2)cc1OC | inactive | – |
| Cc1cc(=O)oc2c(C)c(OCC(=O)NCCc3ccc(S(N)(=O)=O)cc3)ccc12 | inactive | – |
| CCOC(=O)C1CCCN(C(=O)/C=C/c2ccc(OC)cc2)C1 (configuration not stated) | inactive | – |
| Cc1ccc(NC(=O)c2cc(-c3ccccc3O)n[nH]2)cc1C | inactive | – |
| Cc1ccc(N2CCN(C(=O)c3cccs3)CC2)c(C)c1 | inactive | – |
| CCN(C(=O)c1cc([N+](=O)[O-])ccc1NCc1cccnc1)c1ccccc1 | – | 11.5% [at 1.91 µM] (inactive) |
| Cc1ccc(CS(=O)(=O)CCC(=O)NCc2ccc(F)cc2)cc1 | inactive | – |
| CCc1nc2cccnc2n1-c1ccc(C(=O)O)cc1 | inactive | – |

| SMILES | Potency | activity change, negative = inhibition |
| --- | --- | --- |
| CCCCCC1CC(COc2ccccc2)OC1=O (configuration not stated) | inactive | – |
| Nc1cc(N)nc(SCc2ccc(Cl)cc2)n1 | inactive | – |
| Cc1ccc(-c2cc(C(F)(F)F)n3ncc(C(=O)N4CCCCC4c4cccnc4)c3n2)cc1 (configuration not stated) | inactive | – |
| COc1cc(OC)cc(C(=O)NCCSCc2ccc(Cl)cc2)c1 | inactive | – |
| COc1ccc(-c2cc(=O)oc3cc(OCC(=O)N(C)C4CCS(=O)(=O)C4)ccc23)cc1 (configuration not stated) | inactive | – |
| CC(C)CCn1cnc2c1c(=O)n(CC(=O)NC(N)=O)c(=O)n2Cc1ccccc1 | inactive | – |
| CC(=O)c1ccc(OC(=O)N2CCOCC2)cc1 | – | -0.265% [at 1.91 µM] (inactive) |
| CC1(C)C2CCC1(C)C(OC(=O)CCn1ccnc1)C2 (configuration not stated) | 11.2 µM (active) | – |
| CC/C(O)=C1\C(=O)CC(C)(C)CC1=NCCc1nc2ccccc2[nH]1 | inactive | – |
| COc1ccccc1N1CC(O)=C(c2nc3ccccc3s2)C1=N | inactive | – |
| Cc1nnc(NC(=O)CCCOc2ccccc2)s1 | inactive | – |
| O=C(/C=C/c1ccccc1)c1ccccc1O | inactive | – |
| CC(C)c1ccc(/C=C2\NC(=O)NC2=O)cc1 | inactive | – |
| OCCN1CCN(C(=S)c2ccc(-c3ccccc3)cc2)CC1 | inactive | – |
| O=C(Nc1ccccc1C(=O)O)c1ccc(N2C(=O)C3CC=CCC3C2=O)cc1 (configuration not stated) | inactive | – |
| C=CCN1C(=NC(=O)COc2ccccc2)SC2CS(=O)(=O)CC21 (configuration not stated) | inactive | – |
| Cc1ccsc1/C=N/Nc1ccc(Cl)nn1 | inactive | – |
| N/C(=N\OC(=O)Nc1ccc(Cl)c(Cl)c1)c1ncc(C(F)(F)F)cc1Cl | inactive | – |
| Clc1ccc(CN2CCN(/N=C/c3cccnc3)CC2)cc1 | inactive | – |
| CN(C(=O)COC(=O)CNC(=O)C12CC3CC(CC(C3)C1)C2)c1ccccc1 | inactive | – |
| C/C(=N\NC(=O)C(N)=O)c1ccc2c(c1)OCCO2 | inactive | – |
| O=C(NCCN1CCOCC1)c1ccc2c(c1)ncn2C1CCCC1 | inactive | – |
| COc1cccc(/C=C2\C=C(c3ccc(C)cc3)OC2=O)c1OC(C)=O | inactive | – |

| SMILES | Potency | activity change, negative = inhibition |
| --- | --- | --- |
| COc1ccc(CCNS(=O)(=O)c2ccc(F)cc2)cc1OC | inactive | – |
| CCOc1cccc(/C=C/c2ccc3ccccc3n2)c1OC(C)=O | 3.98 µM (active) | – |
| O=C(Cc1csc(Nc2nc(=S)[nH]c3ccccc23)n1)NCCCN1CCN(c2cccc(Cl)c2)CC1 | 2.51 µM (active) | – |
| O=C(Nc1ccc(CN2CCOCC2)cc1)c1cc(Cl)ccc1Cl | inactive | – |
| CC(C)c1c(C(=O)N/N=C/c2ccccc2C(=O)O)nnn1-c1nonc1N | inactive | – |
| COc1ccccc1S(=O)(=O)c1c(C)cc(C)[nH]c1=O | inactive | – |
| Cc1cc(=O)oc2cc(OC(C)C(=O)NCCc3ccc(S(N)(=O)=O)cc3)ccc12 (configuration not stated) | inactive | – |
| COc1ccc(C)cc1NC(=O)CN(C)S(=O)(=O)c1ccc2c(c1)n(C)c(=O)c(=O)n2C | inactive | – |
| CCc1cc(-c2n[nH]c(=S)n2CC(C)C)cs1 | 2.51 µM (active) | – |
| CC(=O)N1CCC(C(=O)OCc2ccc(Cl)cc2)(c2ccccc2)CC1 | inactive | – |
| Cc1ccccc1NC(=O)N1CCCC1C(=O)NCc1ccccc1 (configuration not stated) | inactive | – |
| O=C(NC(=S)Nc1ccccc1N1CCCCC1)c1ccc(F)cc1 | 3.98 µM (active) | – |
| COc1ccc(C/C(C)=N/NC(=O)c2ccncc2)cc1 | inactive | – |
| O=S(=O)(c1ccc(Cl)s1)N1CCC2(CC1)OCCO2 | inactive | – |
| Cc1ccc(NC(=O)c2cc(-c3ccc(C)o3)nc3ccccc23)nc1 | – | -10.5% [at 0.365 µM] (inactive) |
| O=C(Nc1ccc2c(c1)OCCO2)c1cnccn1 | inactive | – |
| CCOc1ccc(S(=O)(=O)Nc2ccc(S(=O)(=O)Nc3cc(OC)ccc3OC)cc2)cc1 | inactive | – |
| O=C(CCCO)N/N=C/c1cc(Br)ccc1O | 3.98 µM (active) | – |
| COCc1nc2ccccc2n1Cc1ccccc1Br | 6.31 µM (active) | – |
| O=[N+]([O-])/C=C/c1ccc2c(ccn2Cc2ccccc2)c1 | 12.6 µM (active) | – |
| N#Cc1ccccc1NC(=O)c1ccc2c(c1)OCO2 | inactive | – |
